Data taken from the supplement of paper PMC11732987, “Enantioselective OTUD7B fragment discovery through chemoproteomics screening and high-throughput optimisation” (Communications Chemistry, 2025).

Key:
Test in all cases: log2 ratio of Biotin-Ahx-Ub-VS probe labelling (fragment/DMSO); higher = less target engagement (more negative = stronger competition), active = hit call of the paper (q ≤ 0.05, log2 ratio ≤ -1)
Conditions in all cases: compound concentration: 200 uM; treatment time: 3 h
USP42 = target: T1, USP42 (UniProt Q9H9J4)
T1 sequence (whole entry): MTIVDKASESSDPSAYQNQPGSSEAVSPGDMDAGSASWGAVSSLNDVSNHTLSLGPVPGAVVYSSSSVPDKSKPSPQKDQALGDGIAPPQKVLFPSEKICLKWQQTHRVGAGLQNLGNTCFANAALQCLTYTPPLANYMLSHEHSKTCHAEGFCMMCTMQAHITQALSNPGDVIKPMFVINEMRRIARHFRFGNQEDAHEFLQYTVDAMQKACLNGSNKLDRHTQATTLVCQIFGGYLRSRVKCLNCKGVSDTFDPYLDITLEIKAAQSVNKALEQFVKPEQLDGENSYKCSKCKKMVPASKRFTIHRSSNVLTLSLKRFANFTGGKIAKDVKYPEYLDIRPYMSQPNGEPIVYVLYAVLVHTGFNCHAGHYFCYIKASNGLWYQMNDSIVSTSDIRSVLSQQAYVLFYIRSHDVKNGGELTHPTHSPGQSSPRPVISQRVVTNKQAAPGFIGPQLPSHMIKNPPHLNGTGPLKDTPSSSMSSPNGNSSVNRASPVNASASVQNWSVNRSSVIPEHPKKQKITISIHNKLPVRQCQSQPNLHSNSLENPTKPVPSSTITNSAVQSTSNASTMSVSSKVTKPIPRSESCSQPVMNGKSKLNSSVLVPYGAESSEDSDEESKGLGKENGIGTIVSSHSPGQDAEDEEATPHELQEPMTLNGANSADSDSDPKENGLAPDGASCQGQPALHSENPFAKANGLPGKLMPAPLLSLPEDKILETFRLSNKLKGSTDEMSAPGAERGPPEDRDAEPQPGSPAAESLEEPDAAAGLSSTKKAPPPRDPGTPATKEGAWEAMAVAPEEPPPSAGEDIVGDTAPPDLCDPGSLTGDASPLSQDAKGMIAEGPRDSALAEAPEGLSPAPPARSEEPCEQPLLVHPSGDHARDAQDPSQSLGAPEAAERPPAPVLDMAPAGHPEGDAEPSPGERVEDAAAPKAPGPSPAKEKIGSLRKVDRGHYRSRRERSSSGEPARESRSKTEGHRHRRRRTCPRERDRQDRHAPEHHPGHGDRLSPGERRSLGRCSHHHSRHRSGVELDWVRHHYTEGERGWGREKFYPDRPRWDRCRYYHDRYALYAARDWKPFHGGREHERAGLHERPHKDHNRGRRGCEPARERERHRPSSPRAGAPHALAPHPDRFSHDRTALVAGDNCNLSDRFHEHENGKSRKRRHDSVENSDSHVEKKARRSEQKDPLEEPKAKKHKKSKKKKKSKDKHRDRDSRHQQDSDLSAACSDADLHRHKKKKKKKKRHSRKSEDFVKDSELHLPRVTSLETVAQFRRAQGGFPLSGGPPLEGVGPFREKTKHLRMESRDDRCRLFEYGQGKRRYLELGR
In short: (§1)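 HEK293T lysate (495 µg per sample, in Tris/CHAPS/IGEPAL buffer with protease inhibitors) was exposed in triplicate for 3 h to fragment at 200 µM or to vehicle, then to Biotin-Ahx-Ub-VS at 0.5 µM final for 1 h. Labelled DUBs were enriched on NeutrAvidin, digested with LysC and trypsin, and analysed by diaPASEF LC-MS/MS. Spectronaut label-free quantities were normalised to the global median, and values are average log2 ratios of fragment over vehicle from an unpaired t-test. Only proteins with ≥2 unique peptides were used.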

USP46 = USP46 (UniProt P62068)
Chain of USP46 (P62068 whole entry): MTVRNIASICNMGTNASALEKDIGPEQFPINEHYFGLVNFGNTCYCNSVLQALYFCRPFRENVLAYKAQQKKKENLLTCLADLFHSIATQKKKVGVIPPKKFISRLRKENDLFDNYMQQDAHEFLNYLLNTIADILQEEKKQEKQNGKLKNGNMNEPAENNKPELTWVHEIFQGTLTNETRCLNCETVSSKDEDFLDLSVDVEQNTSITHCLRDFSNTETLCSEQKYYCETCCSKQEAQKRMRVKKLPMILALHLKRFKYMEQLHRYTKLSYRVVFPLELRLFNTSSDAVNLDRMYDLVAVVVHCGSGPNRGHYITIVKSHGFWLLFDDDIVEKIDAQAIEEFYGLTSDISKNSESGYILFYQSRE
In short: as §1

USP47 = target: T2, USP47 (UniProt Q96K76)
T2 sequence (whole entry): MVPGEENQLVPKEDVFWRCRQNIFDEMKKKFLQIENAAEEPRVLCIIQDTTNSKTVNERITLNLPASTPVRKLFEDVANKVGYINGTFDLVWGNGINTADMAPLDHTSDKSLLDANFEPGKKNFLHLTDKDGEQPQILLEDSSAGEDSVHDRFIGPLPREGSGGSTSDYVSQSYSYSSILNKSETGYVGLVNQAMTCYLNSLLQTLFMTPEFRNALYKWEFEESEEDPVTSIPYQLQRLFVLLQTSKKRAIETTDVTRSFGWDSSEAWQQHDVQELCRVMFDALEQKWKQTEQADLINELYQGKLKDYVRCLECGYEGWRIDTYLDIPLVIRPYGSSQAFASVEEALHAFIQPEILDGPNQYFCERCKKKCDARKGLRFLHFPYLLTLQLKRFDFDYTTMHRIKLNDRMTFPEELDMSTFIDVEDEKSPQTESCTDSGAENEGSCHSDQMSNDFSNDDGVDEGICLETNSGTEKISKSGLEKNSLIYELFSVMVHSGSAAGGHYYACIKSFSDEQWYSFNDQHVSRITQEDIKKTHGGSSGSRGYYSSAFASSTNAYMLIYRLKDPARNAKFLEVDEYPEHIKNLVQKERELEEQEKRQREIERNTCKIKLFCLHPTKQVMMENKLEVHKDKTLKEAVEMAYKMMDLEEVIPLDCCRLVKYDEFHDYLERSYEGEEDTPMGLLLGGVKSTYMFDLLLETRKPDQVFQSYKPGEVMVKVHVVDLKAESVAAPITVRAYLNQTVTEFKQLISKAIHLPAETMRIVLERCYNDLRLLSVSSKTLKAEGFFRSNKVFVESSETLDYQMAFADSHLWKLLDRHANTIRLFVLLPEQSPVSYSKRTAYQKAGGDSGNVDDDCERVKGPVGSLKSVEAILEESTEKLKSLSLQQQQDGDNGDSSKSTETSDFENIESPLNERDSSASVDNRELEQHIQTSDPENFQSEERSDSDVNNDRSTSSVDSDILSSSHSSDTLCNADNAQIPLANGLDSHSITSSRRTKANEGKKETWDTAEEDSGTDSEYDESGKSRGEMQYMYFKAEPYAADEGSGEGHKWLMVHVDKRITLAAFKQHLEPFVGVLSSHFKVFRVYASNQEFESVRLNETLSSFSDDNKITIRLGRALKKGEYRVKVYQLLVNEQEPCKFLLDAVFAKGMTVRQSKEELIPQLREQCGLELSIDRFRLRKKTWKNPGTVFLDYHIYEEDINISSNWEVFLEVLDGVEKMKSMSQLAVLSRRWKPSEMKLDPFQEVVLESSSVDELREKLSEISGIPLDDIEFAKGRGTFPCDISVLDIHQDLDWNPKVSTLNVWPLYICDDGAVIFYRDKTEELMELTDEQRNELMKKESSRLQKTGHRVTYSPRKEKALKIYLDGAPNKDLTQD
In short: as §1

USP48 = target: T3, USP48 (UniProt Q86UV5)
T3 sequence (whole entry): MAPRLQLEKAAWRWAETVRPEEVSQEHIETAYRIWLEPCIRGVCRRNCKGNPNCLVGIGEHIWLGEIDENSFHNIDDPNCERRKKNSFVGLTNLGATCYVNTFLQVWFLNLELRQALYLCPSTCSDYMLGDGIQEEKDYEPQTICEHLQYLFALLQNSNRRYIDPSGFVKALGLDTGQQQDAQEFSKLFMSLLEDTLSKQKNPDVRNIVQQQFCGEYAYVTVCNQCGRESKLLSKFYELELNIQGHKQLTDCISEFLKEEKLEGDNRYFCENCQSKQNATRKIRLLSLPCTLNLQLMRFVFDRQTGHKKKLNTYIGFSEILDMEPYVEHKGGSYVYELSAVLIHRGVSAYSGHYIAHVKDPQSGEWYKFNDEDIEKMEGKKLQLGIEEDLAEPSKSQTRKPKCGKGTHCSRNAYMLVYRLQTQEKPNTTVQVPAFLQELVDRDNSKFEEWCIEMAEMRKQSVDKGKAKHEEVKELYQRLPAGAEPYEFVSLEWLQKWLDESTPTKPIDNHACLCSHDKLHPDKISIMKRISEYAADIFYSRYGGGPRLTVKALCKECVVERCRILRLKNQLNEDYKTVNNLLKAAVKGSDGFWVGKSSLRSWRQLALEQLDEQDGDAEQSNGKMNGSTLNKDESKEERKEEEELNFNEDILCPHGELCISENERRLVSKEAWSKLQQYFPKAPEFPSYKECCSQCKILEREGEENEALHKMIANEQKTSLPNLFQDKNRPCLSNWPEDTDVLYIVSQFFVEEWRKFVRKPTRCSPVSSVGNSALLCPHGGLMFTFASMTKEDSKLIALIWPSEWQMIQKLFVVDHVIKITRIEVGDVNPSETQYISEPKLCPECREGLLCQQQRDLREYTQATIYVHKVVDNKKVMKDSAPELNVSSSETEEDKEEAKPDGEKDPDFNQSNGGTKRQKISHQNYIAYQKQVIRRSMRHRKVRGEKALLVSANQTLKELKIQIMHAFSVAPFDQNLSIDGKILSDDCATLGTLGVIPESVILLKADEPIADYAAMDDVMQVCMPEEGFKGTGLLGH
In short: as §1

USP5 = target: T4, USP5 (UniProt P45974)
T4 sequence (whole entry): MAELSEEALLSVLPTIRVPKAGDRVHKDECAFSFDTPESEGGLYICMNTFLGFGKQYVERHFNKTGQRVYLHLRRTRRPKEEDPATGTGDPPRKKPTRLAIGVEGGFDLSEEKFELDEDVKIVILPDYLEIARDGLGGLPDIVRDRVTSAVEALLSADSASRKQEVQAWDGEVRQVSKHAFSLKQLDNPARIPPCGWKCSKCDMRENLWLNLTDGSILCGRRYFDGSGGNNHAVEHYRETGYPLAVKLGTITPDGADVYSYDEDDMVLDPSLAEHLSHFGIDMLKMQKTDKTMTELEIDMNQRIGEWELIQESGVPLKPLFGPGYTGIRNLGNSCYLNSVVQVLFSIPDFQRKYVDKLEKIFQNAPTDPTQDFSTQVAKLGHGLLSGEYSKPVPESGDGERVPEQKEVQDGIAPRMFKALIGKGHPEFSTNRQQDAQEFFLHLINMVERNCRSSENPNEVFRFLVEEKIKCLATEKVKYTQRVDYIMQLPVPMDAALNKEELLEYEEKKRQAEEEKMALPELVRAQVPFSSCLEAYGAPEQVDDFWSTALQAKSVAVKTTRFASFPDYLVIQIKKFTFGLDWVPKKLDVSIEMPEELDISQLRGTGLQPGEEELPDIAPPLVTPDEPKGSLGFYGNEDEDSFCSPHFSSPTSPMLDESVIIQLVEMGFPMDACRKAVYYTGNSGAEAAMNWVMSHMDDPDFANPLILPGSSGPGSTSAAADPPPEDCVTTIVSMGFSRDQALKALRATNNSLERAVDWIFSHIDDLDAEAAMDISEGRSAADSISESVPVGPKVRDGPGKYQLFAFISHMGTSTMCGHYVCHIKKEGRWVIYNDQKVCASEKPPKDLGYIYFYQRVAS
In short: as §1

USP54 = USP54 (UniProt Q70EL1)
Chain of USP54 (Q70EL1 whole entry): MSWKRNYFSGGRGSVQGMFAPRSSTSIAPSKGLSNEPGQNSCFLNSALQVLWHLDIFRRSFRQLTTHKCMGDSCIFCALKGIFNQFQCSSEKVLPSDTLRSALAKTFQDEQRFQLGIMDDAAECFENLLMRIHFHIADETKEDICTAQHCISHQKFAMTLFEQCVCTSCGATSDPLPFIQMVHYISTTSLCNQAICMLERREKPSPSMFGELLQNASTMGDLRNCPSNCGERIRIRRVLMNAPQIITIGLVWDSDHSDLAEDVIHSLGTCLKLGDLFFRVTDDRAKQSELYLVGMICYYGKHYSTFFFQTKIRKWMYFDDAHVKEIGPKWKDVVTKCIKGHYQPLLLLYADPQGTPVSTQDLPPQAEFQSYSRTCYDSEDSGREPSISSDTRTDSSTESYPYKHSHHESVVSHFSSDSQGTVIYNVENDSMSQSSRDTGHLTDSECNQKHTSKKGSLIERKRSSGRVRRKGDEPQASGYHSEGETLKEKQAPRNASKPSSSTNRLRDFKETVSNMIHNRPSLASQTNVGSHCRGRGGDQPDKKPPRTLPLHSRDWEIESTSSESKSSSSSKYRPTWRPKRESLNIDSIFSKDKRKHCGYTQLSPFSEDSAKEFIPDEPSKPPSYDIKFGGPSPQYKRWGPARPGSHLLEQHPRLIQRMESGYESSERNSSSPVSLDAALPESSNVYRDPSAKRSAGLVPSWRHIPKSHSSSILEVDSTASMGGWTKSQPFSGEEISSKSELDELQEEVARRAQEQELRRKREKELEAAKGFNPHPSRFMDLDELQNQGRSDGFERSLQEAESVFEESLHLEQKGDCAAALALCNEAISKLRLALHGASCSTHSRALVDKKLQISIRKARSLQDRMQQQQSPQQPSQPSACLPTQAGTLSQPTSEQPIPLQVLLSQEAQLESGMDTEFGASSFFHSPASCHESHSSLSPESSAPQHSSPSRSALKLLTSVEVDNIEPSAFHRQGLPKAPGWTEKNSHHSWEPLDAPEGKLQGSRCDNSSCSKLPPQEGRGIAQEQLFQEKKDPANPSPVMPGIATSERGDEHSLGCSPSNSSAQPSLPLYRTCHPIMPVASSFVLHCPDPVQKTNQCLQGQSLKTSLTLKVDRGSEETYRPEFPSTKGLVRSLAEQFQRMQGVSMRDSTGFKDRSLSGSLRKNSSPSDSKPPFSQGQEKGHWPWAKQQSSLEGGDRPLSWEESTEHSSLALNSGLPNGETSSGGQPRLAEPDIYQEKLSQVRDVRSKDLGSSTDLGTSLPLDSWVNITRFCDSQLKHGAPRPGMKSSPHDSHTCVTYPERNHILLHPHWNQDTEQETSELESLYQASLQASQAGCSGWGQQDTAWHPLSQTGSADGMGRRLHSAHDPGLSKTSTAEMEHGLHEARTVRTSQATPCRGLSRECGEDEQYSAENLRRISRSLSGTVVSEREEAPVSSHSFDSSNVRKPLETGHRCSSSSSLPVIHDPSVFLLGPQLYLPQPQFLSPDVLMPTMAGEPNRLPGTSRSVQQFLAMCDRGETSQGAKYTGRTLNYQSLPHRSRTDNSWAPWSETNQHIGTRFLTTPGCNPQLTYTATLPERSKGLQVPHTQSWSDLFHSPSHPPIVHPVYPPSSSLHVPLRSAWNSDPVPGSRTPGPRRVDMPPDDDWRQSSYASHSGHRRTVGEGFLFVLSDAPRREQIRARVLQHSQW
In short: as §1

USP7 = USP7 (UniProt Q93009)
Chain of USP7 (Q93009 whole entry, looked up): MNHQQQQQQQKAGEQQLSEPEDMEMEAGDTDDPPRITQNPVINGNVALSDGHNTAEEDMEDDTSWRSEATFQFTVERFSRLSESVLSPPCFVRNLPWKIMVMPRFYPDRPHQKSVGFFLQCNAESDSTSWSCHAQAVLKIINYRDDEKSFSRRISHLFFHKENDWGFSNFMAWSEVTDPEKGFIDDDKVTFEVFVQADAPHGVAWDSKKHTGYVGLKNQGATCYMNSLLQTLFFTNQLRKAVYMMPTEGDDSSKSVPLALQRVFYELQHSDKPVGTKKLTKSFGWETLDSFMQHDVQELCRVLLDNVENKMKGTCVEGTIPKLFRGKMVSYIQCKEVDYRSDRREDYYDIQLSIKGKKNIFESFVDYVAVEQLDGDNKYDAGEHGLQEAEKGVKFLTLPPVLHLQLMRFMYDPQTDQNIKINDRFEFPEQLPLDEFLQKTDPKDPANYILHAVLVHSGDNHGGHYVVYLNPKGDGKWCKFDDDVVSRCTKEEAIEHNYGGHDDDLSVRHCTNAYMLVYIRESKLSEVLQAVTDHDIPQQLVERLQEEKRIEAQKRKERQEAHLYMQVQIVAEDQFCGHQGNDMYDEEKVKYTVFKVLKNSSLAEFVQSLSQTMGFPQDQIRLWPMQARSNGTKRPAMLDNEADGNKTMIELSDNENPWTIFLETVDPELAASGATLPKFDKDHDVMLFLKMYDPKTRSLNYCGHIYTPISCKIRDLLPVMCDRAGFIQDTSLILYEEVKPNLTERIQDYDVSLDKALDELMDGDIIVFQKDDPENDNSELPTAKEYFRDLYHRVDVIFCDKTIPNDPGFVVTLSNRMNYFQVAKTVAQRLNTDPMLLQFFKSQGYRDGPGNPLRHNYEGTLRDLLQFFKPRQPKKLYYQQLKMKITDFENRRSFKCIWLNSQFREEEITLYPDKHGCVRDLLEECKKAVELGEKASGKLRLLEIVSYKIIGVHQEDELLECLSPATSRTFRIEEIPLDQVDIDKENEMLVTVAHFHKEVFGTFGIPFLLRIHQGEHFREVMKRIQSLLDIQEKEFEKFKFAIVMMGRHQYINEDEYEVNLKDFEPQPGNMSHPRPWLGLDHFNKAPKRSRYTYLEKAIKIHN
In short: as §1

USP8 = target: T5, USP8 (UniProt P40818)
T5 sequence (whole entry): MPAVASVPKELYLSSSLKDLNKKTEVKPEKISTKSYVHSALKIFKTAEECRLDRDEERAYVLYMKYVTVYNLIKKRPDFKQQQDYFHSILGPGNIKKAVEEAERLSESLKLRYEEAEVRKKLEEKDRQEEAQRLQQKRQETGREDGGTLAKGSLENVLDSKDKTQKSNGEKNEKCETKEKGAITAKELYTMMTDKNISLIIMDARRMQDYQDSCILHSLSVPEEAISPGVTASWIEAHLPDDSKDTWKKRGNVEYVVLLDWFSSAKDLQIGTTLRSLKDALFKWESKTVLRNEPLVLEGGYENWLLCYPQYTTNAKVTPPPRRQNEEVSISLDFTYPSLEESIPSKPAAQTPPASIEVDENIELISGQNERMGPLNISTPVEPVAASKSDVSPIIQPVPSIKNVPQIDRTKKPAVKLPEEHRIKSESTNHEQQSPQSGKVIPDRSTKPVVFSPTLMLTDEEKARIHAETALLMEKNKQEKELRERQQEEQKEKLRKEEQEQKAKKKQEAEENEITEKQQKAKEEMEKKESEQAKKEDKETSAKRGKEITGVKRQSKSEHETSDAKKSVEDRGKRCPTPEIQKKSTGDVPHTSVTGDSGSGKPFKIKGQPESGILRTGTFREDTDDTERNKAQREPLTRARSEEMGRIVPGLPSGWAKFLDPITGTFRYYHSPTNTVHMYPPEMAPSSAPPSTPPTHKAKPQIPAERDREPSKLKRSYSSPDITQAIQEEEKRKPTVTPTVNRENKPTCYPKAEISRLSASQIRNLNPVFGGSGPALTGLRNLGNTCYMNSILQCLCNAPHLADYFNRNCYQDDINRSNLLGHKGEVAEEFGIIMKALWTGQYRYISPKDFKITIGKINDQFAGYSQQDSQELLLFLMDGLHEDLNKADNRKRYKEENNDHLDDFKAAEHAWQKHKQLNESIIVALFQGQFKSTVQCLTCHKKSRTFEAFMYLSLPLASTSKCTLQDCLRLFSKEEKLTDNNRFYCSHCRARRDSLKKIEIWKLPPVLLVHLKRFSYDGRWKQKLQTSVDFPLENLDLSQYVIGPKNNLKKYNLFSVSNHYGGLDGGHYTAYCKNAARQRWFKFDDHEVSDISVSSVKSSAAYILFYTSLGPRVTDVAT
In short: as §1

Measured: log2 ratio of Biotin-Ahx-Ub-VS probe labelling

Cl.O=C(CN1CCN(C(=O)CCl)CC1)Nc1ccc(F)cc1
inactive: USP42 0.733 | USP46 0.0462 | USP47 -0.158 | USP48 -0.321 | USP5 0.365 | USP54 0.194 | USP7 -0.291 | USP8 0.234
